The values below come from PubChem BioAssay.

Test [1] in a line: E. coli DRC41 culture turbidity changes, primary screen, E. coli filamentation inducer project, strain DRC41, OD650, 48 h (AID 1152).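 Also: E. coli MC1000 strain DRC41 lacking acrAB efflux pump and sulA.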 Particulars: E. coli DRC41 (acrAB sulA), higher = more signal, called active from +8 up or from −8 down.
The nature of test [2]: small-molecule binders of probe aLefty1, primary screen, biochemical, small-molecule microarray, 635/667 nm fluorescence (AID 1153).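 Also: score merges spot fluorescence with signal-to-noise ratio from the scanned slide images.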 Particulars: higher = more signal.
Test [3] is described as follows: PSAC antagonists in infected red cells, primary screen, cell-based, P. falciparum Indochina, OD700, 1 h (AID 1154). The note with it: P. falciparum Indochina infected RBC osmotic lysis, higher = more signal, called active from +8 up or from −8 down.
Test [4] in a line: PSAC antagonists in infected red cells, primary screen, cell-based, P. falciparum Indochina, OD700, 2 h (AID 1155).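 Also: lysis reports solute entry through the parasite surface anion channel PSAC; channel blockers reduce lysis of infected cells.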 The note with it: P. falciparum Indochina infected erythrocytes, osmotic lysis OD700; higher = more signal, called active from +8 up or from −8 down.
Test [5] can be described thus: osmotic lysis modulators in infected erythrocytes, primary screen, PSAC antagonist project, cell-based, P. falciparum Indochina, OD700, 3 h (AID 1156). The note with it: higher = more signal, called active from +8 up or from −8 down.
Test [6] can be described thus: PSAC antagonists in infected red cells, primary screen, cell-based, P. falciparum Indochina, OD700, 18 h (AID 1157). Particulars: P. falciparum Indochina infected erythrocytes, osmotic lysis OD700, 18 h; higher = more signal, called active from +8 up or from −8 down.
The nature of test [7]: modulators of S6 phosphorylation in cells, primary screen, cell-based, A549, cytoblot, luminescence, serum-stimulated (AID 1158).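 Also: serum-stimulated A549 lung adenocarcinoma cells; signal is phosphorylated S6 detected by cytoblot immunostaining with HRP secondary.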 Particulars: A549 phospho-S6 cytoblot, 5 h, higher = more signal.
Test [8] addresses NADPH oxidase 2 (Homo sapiens) (UniProt P04839). The test is described as follows: NOX2-dependent H2O2 signal modulators, primary screen, NOX inhibitor project, cell-based, HEK293-NOX2, PMA-stimulated, Amplex Red fluorescence (AID 1159). Also: test concentration not given here. Particulars: 45 min, higher = more signal, called active from +8 up or from −8 down.
Test [9] deals with NADPH oxidase 4 (Homo sapiens) (UniProt Q9NPH5). The test is described as follows: NOX4-dependent H2O2 signal modulators, primary screen, NOX inhibitor project, cell-based, HEK293-NOX4, tetracycline-induced, Amplex Red fluorescence (AID 1160). The note with it: 45 min, higher = more signal, called active from +8 up or from −8 down.
NADPH oxidase 4 (Homo sapiens), sequence (Q9NPH5 whole entry, looked up): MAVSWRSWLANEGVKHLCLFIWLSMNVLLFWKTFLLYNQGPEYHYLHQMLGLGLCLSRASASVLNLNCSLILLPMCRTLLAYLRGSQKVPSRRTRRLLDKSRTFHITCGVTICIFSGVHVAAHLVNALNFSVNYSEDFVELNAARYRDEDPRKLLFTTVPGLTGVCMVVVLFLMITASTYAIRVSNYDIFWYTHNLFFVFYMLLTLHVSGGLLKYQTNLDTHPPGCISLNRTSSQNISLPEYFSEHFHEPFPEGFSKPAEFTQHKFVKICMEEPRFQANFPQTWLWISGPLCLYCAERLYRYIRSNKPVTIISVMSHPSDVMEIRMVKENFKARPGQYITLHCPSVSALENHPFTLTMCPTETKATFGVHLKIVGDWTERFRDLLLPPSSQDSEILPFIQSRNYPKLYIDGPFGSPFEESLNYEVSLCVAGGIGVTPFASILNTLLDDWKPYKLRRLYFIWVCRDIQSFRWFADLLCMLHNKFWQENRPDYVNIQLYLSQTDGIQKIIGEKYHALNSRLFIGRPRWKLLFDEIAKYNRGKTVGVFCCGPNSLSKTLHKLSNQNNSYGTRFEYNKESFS
For test [10], the target named is NADPH oxidase 5 (Homo sapiens) (UniProt Q96PH1). In words: NOX5-dependent H2O2 signal modulators, primary screen, NOX inhibitor project, cell-based, HEK293-NOX5, Amplex Red fluorescence (AID 1161). The note with it: HEK293-NOX5, ionomycin, 45 min, higher = more signal.
NADPH oxidase 5 (Homo sapiens), sequence (Q96PH1 whole entry, looked up): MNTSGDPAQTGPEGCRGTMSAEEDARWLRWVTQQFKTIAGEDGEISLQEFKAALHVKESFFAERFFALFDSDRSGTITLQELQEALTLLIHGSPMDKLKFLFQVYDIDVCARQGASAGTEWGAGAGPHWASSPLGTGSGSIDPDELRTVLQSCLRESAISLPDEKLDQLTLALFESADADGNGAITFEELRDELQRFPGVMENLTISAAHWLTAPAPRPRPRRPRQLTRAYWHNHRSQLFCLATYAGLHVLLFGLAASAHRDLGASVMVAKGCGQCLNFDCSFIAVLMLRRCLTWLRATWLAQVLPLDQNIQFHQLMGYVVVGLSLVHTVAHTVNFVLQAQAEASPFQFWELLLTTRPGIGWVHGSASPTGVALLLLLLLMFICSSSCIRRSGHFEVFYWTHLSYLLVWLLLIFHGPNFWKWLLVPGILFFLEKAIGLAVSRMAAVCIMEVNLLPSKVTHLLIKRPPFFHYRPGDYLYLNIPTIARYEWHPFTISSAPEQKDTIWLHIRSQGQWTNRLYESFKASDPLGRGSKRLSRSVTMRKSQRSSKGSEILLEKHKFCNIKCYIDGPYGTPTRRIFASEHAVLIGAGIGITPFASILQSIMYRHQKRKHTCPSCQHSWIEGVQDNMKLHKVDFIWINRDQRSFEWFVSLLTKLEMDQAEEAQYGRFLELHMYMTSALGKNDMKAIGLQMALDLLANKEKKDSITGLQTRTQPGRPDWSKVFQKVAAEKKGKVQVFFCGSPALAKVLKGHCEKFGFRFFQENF
Test [11] is described as follows: A549 cell viability effects, profiling panel, calcein-AM fluorescence, 48 h, basal (AID 1162). Also: test concentration not given here. Particulars: higher = more signal.
The nature of test [12]: adipocyte viability effects, profiling panel, cell-based, 3T3-L1 adipocytes, calcein-AM fluorescence, 48 h, basal (AID 1163). Also: test concentration not given here. Particulars: 3T3-L1 adipocytes viability, higher = more signal.
Test [13] can be described thus: HepG2 cell viability effects, profiling panel, calcein-AM fluorescence, 48 h, basal (AID 1164). Also: test concentration not given here. Particulars: higher = more signal.
The nature of test [14]: MM1S cell viability effects, profiling panel, calcein-AM fluorescence, 48 h, basal (AID 1165).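 Also: viability of MM1S multiple myeloma cells under basal unstimulated conditions; test concentration not given here.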 Particulars: higher = more signal.
Test [15] is described as follows: basal RPMI8226 viability, no added stimulus, profiling panel, cell-based, calcein-AM fluorescence, 48 h, PK04 Diversity Set (AID 1166).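 Also: cells grown under basal conditions without added stimulus; test concentration not given here.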 Particulars: RPMI8226 myeloma viability, higher = more signal.
The nature of test [16]: basal HepG2 mitochondrial membrane potential changes, profiling panel, cell-based, JC-1 fluorescence, 24 h, 100 nL compound (AID 1167). Also: test concentration not given here. The note with it: higher = more signal.
Test [17] in a line: basal 3T3-L1 adipocyte mitochondrial potential changes, profiling panel, cell-based, JC-1 fluorescence, 3T3-L1 adipocytes, 24 h, 100 nL compound (AID 1168). Also: test concentration not given here. The note with it: JC-1 mitochondrial fluorescence, higher = more signal, called active from +8 up or from −8 down.
Test [18] in a line: basal RPMI8226 mitochondrial membrane potential changes, profiling panel, cell-based, JC-1 fluorescence, 24 h, 100 nL compound (AID 1169). Also: test concentration not given here. The note with it: RPMI8226 myeloma, JC-1 mitochondrial potential fluorescence, higher = more signal.
Test [19] in a line: basal MM1S mitochondrial membrane potential changes, profiling panel, cell-based, JC-1 fluorescence, 24 h, 100 nL compound (AID 1170). Also: test concentration not given here. Particulars: higher = more signal.
A short description of test [20]: A549 lung cancer cell viability effects, profiling panel, resazurin fluorescence, 24 h, PK04 Diversity Set (AID 1171). Also: test concentration not given here. The note with it: higher = more signal, called active from +8 up or from −8 down.

Active and inactive are the calls of the source.

NADPH oxidase 2 (Homo sapiens), sequence (P04839 whole entry, looked up): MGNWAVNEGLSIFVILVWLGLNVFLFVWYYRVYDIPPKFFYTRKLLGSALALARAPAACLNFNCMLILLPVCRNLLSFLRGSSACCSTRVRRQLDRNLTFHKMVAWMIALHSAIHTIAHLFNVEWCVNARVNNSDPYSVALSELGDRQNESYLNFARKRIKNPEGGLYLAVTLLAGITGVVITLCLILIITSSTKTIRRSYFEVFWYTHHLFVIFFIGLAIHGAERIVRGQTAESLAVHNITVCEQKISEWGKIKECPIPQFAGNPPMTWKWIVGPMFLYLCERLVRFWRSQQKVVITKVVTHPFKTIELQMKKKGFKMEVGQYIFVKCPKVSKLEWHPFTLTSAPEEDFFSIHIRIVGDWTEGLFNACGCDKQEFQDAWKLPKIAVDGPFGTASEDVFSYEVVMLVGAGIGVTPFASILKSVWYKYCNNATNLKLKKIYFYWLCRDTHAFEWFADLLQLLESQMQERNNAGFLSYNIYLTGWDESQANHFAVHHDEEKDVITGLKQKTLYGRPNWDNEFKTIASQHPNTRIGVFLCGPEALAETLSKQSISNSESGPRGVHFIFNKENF

With `COc1ccc(CCNC(=O)[C@@H]2c3ccccc3C(=O)N(Cc3ccccc3)[C@H]2c2ccc(CO)cc2)cc1`, the z-score was 1.81 (inactive) in test [1]; 3.59 (inactive) in [3]; -0.275 (inactive) in [4]; 0.504 (inactive) in test [5]; -0.508 (inactive) in [6]; 1.89 in [7]. The z-score was -6.18 (inactive) in test [8]; -0.909 (inactive) in test [9]; -4.52 in test [10]; 2.96 in test [11]; 1.29 in test [12]; 2.44 in test [13]. Besides, the z-score in [14] was -0.913; in [15], 1.02; in test [16] it was 2.56; in [17] it was 1.26 (inactive); in test [18], -0.192; in test [19], -0.502. Besides, the z-score in [20] is 0.577 (inactive). Also, the composite z-score in test [2] came out at 0.436.

As to `Cc1ccc(S[C@]2(C(=O)O)CC(=O)N(C3CCCCC3)[C@@H]2c2ccc(CO)cc2)cc1`, the z-score in test [1] is 0.858 (inactive); in test [3] it was 2.06 (inactive); in test [4], 0.0744 (inactive); in [5], 0.854 (inactive); in [6] it was 0.0854 (inactive); in test [7] it was -0.158. In addition, the z-score in test [8] was 1.09 (inactive); in [9] it was 0.585 (inactive); in test [10], 0.763; in test [11], -0.0959; in [12], -0.753; in test [13] it was 0.952. Also, the z-score in [14] was -0.634; in test [15], 0.761; in test [16], 0.318; in test [17] it was 0.144 (inactive); in test [18], -0.148; in [19], -0.776. In addition, the z-score in [20] is -0.345 (inactive). Moreover, in test [2], the composite z-score is -0.672.

On to `C=CCOC(=O)[C@@H]1[C@H]2C(=O)O[C@H](c3ccccc3)[C@H](c3ccccc3)N2[C@H](c2ccc(OCCOC(=O)[C@H]3C[C@H]4C(=O)N[C@@H](Cc5ccccc5)C(=O)N4[C@H]3c3cccc(OCCO)c3)cc2)[C@@]12C(=O)Nc1ccc(I)cc12`, for which the z-score in test [1] was -0.804 (inactive); in test [3], 1.94 (inactive); in [4], 1.79 (inactive); in test [5], -1.66 (inactive); in test [6], 0.619 (inactive); in [7] it was 0.652. Besides, the z-score in [8] was 2.21 (inactive); in test [9] it was 0.45 (inactive); in [10], 1.98; in [11] it was 0.188; in test [12], -0.282; in [13], 0.921. For the same compound, the z-score is -3.18 in test [14]; -0.493 in [15]; 0.244 in test [16]; 0.473 (inactive) in [17]; -0.903 in [18]; -1.57 in test [19]. Further, the z-score in test [20] is 0.535 (inactive). Besides, the composite z-score in [2] worked out at 0.403.

For `CC(C)(C)OC(=O)CC[C@]1(C(=O)O)COC(c2ccc(OCCCO)cc2)=N1`, the z-score was -0.283 (inactive) in [1]; 2.54 (inactive) in [3]; -0.0827 (inactive) in test [4]; 0.091 (inactive) in [5]; 0.0515 (inactive) in test [6]; -0.426 in [7]. In addition, the z-score in test [8] was 0.0212 (inactive); in test [9] it was 0.624 (inactive); in test [10], 0.487; in test [11], -0.0651; in test [12], -2.83; in test [13], 0.218. The z-score in test [14] was -0.97; in test [15], 0.151; in test [16] it was -0.924; in test [17] it was -0.564 (inactive); in [18], -0.812; in [19] it was 0.148. The z-score in [20] is -0.135 (inactive). In addition, in [2], the composite z-score is 0.126.
